# Measured values: paper PMC4336329 (PLoS ONE, 2015)
# The campaign covered roughly 310,000 compounds. About 14,000 (4.5%) showed an effect of 50% or more. Effects have a minus sign here. What follows is part of a selection rich in strong results, with near analogues and random picks from the rest.
# Target: human ether-à-go-go-related gene (hERG) potassium channel (human, UniProt Q12809)
# Experiment: primary screen, population patch clamp on CHO cells stably expressing hERG; higher = less effect of the substance
# 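Further: peak tail current of the secondary pulse compared with the same well before compound.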
# human ether-à-go-go-related gene (hERG) potassium channel, sequence (Q12809 whole entry, looked up): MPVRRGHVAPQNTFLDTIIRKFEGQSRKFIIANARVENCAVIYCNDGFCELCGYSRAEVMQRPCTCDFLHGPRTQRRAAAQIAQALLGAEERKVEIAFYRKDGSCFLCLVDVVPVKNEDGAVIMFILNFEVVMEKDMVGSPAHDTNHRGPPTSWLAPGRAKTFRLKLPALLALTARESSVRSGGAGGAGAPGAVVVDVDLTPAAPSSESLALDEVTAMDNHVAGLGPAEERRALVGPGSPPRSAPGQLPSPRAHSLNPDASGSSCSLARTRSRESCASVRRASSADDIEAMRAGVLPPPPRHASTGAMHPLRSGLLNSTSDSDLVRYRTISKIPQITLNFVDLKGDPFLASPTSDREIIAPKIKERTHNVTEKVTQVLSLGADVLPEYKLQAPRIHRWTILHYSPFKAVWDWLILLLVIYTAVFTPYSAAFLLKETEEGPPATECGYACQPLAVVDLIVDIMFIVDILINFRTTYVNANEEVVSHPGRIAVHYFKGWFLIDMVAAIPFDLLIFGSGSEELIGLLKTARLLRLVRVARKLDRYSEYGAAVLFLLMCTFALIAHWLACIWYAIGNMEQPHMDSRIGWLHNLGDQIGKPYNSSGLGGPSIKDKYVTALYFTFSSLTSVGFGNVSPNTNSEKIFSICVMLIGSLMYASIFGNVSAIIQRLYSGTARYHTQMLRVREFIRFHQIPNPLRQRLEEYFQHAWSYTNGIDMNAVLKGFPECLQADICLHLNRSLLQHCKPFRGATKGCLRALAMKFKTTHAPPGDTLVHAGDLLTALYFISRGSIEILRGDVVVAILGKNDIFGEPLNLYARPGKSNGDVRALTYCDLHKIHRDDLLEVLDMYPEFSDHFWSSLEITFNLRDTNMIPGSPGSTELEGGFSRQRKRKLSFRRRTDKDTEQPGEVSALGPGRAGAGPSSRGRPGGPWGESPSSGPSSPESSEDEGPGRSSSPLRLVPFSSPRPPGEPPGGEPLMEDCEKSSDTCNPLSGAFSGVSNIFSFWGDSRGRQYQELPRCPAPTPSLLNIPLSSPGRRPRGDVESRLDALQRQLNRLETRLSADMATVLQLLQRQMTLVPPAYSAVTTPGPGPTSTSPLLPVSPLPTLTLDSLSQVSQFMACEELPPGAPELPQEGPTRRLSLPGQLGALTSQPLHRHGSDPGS
row,SMILES,"hERG current change (%, negative = inhibition) at 10uM [%]"
1,COc1ccc(/C=C/C(=O)N(C)c2ccccc2C(=O)O)cc1,-4.18
2,CC(C)CCN1CCN(Cc2cccs2)CC1CCO (stereo not drawn),-10.7
3,CC1(C)CCCC(C)(C)N1CC(O)COCCOc1ccc(Br)cc1.Cl (stereo not drawn),-67.5
4,Cc1nn(CCCC(=O)Nc2ccccn2)c(C)c1[N+](=O)[O-],18.3
5,CC(=O)c1ccc(N2CCN(C(=O)COc3ccccc3F)CC2)c(F)c1,-39.7
6,CCC(C)N(C(=O)CN1C(=O)NC2(CCc3ccccc32)C1=O)C1CCS(=O)(=O)C1 (stereo not drawn),-3.41
7,Cc1ccc(/C=C2/SC(=S)N(CCCC(=O)Nc3cc([N+](=O)[O-])ccc3O)C2=O)cc1,13.1
8,COc1ccc(C)cc1Nc1n[n+](-c2ccccc2)c(-c2cccc(Cl)c2Cl)s1.[Cl-],10
9,Cc1ccccc1C(=O)NCCCNC(=O)c1cnccn1,13.5
10,COc1ccc(N2CCN(C(=O)c3cc(-c4cc(OC)ccc4OC)nc4ccccc34)CC2)cc1,-1.23
11,CC(C)CCN1CCN(CC(c2ccccc2)c2ccccc2)CC1CCO (stereo not drawn),-82.3
12,CCC1=NN(C(=O)c2ccc(C)cc2)C(O)(c2ccc(Br)cc2)C1 (stereo not drawn),-10.7
13,CC1Oc2ccccc2N(CC(=O)NCc2ccccc2)C1=O (stereo not drawn),6.53
14,Cc1ccc(C)c(-c2cc(C(=O)NN3CCOCC3)c3ccccc3n2)c1,-17.1
15,O=C1CC(c2ccc(F)cc2)Cc2nc(N3CCN(c4ccccc4)CC3)ncc21 (stereo not drawn),1.48
16,CCn1c2c(c3cc(OCC(C)C)ccc31)CCCC2=O,6.13
17,COc1cccc(NC(=S)N(CCCN2CCC(C)CC2)Cc2cccs2)c1,-59.2
18,O=C(COc1ccc2c(c1)OCO2)Nc1cccc(F)c1,19.8
19,O=C1CC(N2CCOCC2)=NN1c1ccc([N+](=O)[O-])cc1,-8.54
20,O=c1c(C(c2nnnn2C2CCCCC2)N2CCCCC2)coc2ccc(Cl)cc12 (stereo not drawn),0.931

row,SMILES,"hERG current change (%, negative = inhibition) at 10uM [%]"
1,COc1cccc(C(=O)C2CCCN(Cc3ccc(OC)c(Cn4cncn4)c3)C2)c1 (stereo not drawn),-58.6
2,Cc1ccc(OCCn2cccc2/C=C2/C(=O)NC(=O)N(Cc3ccco3)C2=O)cc1,-0.631
3,CCC(C)c1ccc(NC(=O)COc2c(F)c(F)c(C(F)(F)F)c(F)c2F)cc1 (stereo not drawn),-57.4
4,O=C(O)c1ccc2c(c1)S(=O)(=O)c1ccccc1C2=O,17
5,O=C1Nc2cc(C(=O)NCCCN3CCCC3)ccc2S/C1=C/c1ccccc1F,-69.5
6,Cc1csc(SCC(=O)NCc2cccc(Cl)c2)n1,-7.05
7,Cc1ccc2cc(C#N)c(N3CCN(C(=O)c4ccccc4)CC3)nc2c1,-67.1
8,Cc1ccccc1-n1nc(C)c2cc(C(=O)NCc3cccnc3)sc21,-31
9,O=C(/C=C/c1ccc2c(c1)OCO2)c1c(O)n(CCc2ccccc2)c(=O)[nH]c1=O,1.79
10,COc1ccc(-n2nc(C(=O)c3cccs3)cc(-c3nc4ccccc4[nH]3)c2=N)cc1,-4.53
11,Cc1ccc(-c2cc(C(=O)NCCCN3CCOCC3)no2)cc1,-30.8
12,O=C(/C=C/c1ccc(Cl)cc1)N1CCN(Cc2ccccc2)CC1,-35.6
13,CC(=O)c1c(N2CCOCC2)nc(=S)n(-c2ccc([N+](=O)[O-])cc2)c1C,-46.2
14,CC(CN1CCCCC1)OC(=O)/C=C/c1ccccc1.Cl (stereo not drawn),-71
15,CCN(CC)C(=O)c1cc2c(=O)c3cc(F)ccc3oc2nc1C,-10.8
16,CCOC(=O)c1ccccc1NC(=S)N1CCC(N2CCCCC2)CC1,-33.8
17,COc1ccccc1NC(=O)CCS(=O)(=O)c1ccccc1,12.7
18,CC(C)(C)c1cc(NC(=O)CSc2nnc(N)s2)n(-c2ccccc2)n1,-29.1
19,COCCCn1c(SCC(=O)Nc2ccccc2)nnc1-c1ccncc1,-6.82
20,CCc1noc(C)c1C(=O)Nc1ccc(C)c(S(=O)(=O)N2CCCCCC2)c1,-45.6

row,SMILES,"hERG current change (%, negative = inhibition) at 10uM [%]"
1,CS(=O)(=O)Nc1ccc(C(=O)NCCc2ccccc2)cc1,-69.6
2,CCN(CC)S(=O)(=O)c1ccc2nc(CSc3nnnn3-c3ccc(O)cc3)[nH]c2c1,-53.9
3,Cc1cc(C(F)F)n2ncc(C(=O)N3CCC(C(N)=O)CC3)c2n1,16.1
4,COCC(=O)N1CCCC(C(=O)c2ccc(-c3ccccc3)c(F)c2)C1 (stereo not drawn),-23.3
5,CN(C)/C=C1\NC(=S)N(c2ccccc2)C1=O,28.4
6,COc1ccc(C2C(C(=O)c3ccco3)=C(O)C(=O)N2CC2CCCO2)cc1OC (stereo not drawn),24.1
7,Cc1[nH]c2ccc(Cl)cc2c(=O)c1CN1CCCC1,1.86
8,COc1cc(OC)cc(C(=O)OCC(=O)Nc2ccc(F)cc2F)c1,4.34
9,Cc1oc(-c2ccccc2)nc1C(=O)O,17
10,O=C(CSc1nc2ccccc2c(=O)n1Cc1ccco1)N1CCCCCC1,-76.4
11,Cn1c(SCC(=O)OC2CCCCC2)nnc1-c1ccc2c(c1)OCO2,-19.7
12,CN1CCN(c2ccc([N+](=O)[O-])c(Sc3nc4ccccc4[nH]3)c2)CC1,-19.7
13,COc1ccc(OCC(O)CNC2CCCC2)cc1.Cl (stereo not drawn),12.8
14,N#Cc1ccc(-n2c(-c3ccccc3)nnc2-c2ccccc2)cc1C#N,-15.5
15,Cc1nc(-c2cccnc2)sc1C(=O)Nc1ccc(Cl)cc1,-29.2
16,CCCN1CCC(=O)N([C@H](CSc2ccc(Br)cc2)Cc2ccccc2)CC1,-71.2
17,N#Cc1nc(COc2ccc(Br)cc2)oc1NCCCn1ccnc1,-63.2
18,Cc1ccc(NC(=O)C(C)OC(=O)/C=C/c2ccccc2)cc1 (stereo not drawn),23
19,Cc1ccc(S(=O)(=O)N2CCCCC2)cc1NC(=O)CSc1nncn1-c1ccccc1,-35.2
20,Nc1nc(CSC(=S)N2CCN(c3ccccc3)CC2)nc(Nc2ccc(F)cc2)n1,2.14
